Results filed as inconclusive are left out. Entries that show only a call come without a potency. Active and inactive are the calls of the source. Calls come from the whole dose curve; as a rule, active = well fitted curve in the direction sought with a large enough effect; inconclusive = small, poorly fitted or top-dose-only effect, or another doubt; inactive = no such curve, though single readings can be large; an effect the other way counts as inactive or inconclusive.
These molecules were tested against Aldehyde dehydrogenase, mitochondrial (Homo sapiens) (UniProt P05091) (assay: qHTS for Inhibitors of the Aldehyde Dehydrogenase Family (ALDH2) Primary screen (AID 2061308; note: nearly all actives have a fitted effect of over 55% in size)). Details: ALDH2 enzyme inhibition qHTS, 1536-well; series mostly up to 56 µM.

SMILES | Potency
COc1ccc([C@H]2[C@H](c3ccccc3)C(=O)N2Cc2ccccc2)cc1COc1ccc(NC(C)=O)cc1 | inactive
C=C1[C@H]2CC[C@H](C(=O)O)[C@@]23CC[C@H](C3)C1(C)C | inactive
Cc1ccc(OCCn2c(CCNC(=O)c3ccccc3)nc3ccccc32)cc1 | inactive
CC(=O)Nc1ccccc1OC1=N[S+](=O)([O-])c2ccccc21 | inactive
CC(C)(C)c1ccc(-c2ccc(=O)n(CC(=O)NCCc3ccccc3)n2)cc1 | inactive
COc1ccccc1C1=Nn2c(nnc2-c2ccccc2OC)SC1 | inactive
Cc1ccc(-c2ccc(=O)n(CC(=O)N(C3CCCCC3)C3CC3)n2)cc1 | inactive
Cc1cn([C@H]2C[C@H](N[S+](=O)([O-])c3ccc4c(c3)OCCO4)[C@@H](CO)O2)c(=O)[nH]c1=O | inactive
CC(=O)Nc1sc2c(c1-c1cccc3ccccc13)CCNC2 | inactive
COc1cc(OC)cc(-c2nnc3n2N=C(c2c(OC)cccc2OC)CS3)c1 | inactive
O=C1Cc2cc(S(=O)(=O)N3CCN(c4ccc(CO)cc4)CC3)ccc2N1 | inactive
Cc1ccc(NS(=O)(=O)c2ccc(F)cc2)cc1C | inactive
Oc1ccc(CCc2ccccc2F)c2cccnc12 | inactive
Cc1cc2c(s1)c1c(C)nn(Cc3ccccc3F)c(=O)c1n2C | inactive
COC(=O)C1=CO[C@@H](O[C@@H]2O[C@H](CO)[C@@H](O)[C@H](O)[C@H]2O)[C@H]2[C@@H]1CC(OC)O[C@@H]2C (stereo not given in full) | inactive
O=[S+]([O-])(c1c(F)cccc1F)N1CCN([S+](=O)([O-])c2cccc3nonc23)CC1 | inactive
Cc1ccc(-n2c(=O)ccc(=O)n2CC(=O)NCCc2ccccc2)cc1 | inactive
Cc1cc(NC(=O)Nc2cccc(-c3ccncc3)n2)ccc1Br | inactive
COc1cccc(CN(C)c2ccc([S+](=O)([O-])Nc3nccs3)cc2)c1O | inactive
O=C(CCCc1ccccc1)NC(c1ccco1)c1cc(Cl)c2cccnc2c1O (stereo not given) | inactive

SMILES | Potency
NC(=O)c1ccc(O)c2ncccc12 | inactive
O=C1CCc2cc(S(=O)(=O)Nc3ccc(F)c(Cl)c3)ccc2N1 | inactive
O=C(Nc1nc(-c2ccccc2)cs1)c1ccccc1Cl | inactive
COc1ccc(NS(=O)(=O)c2ccc(C)cc2)c(C(=O)Nc2nc(-c3ccccc3)cs2)c1 | inactive
c1nc(OCc2cnc[nH]2)c2cc(-c3ccc4c(c3)OCO4)ccc2n1 | inactive
N#Cc1nc(NCCCO)nc(Nc2ccccc2)n1 | inactive
COc1ccc(C2Nc3ccccc3C(=O)N2Cc2ccc(C(F)(F)F)o2)cc1COc1c(C)cccc1C (stereo not given) | inactive
O=C(Nc1ccccc1)Nc1ccccc1 | inactive
O=C(OCC#CCSc1nnc(-c2cccc3ccccc23)o1)c1cccc2[nH]ccc12 | inactive
N#Cc1nc(Nc2cc(F)cc(Cl)c2)nc(NC2CCCC2)n1 | inactive
COc1ccc(CN(Cc2ccccc2)S(=O)(=O)c2ccccc2)cc1COc1ccc(NC(C)=O)cc1 | inactive
CCOC(=O)C1CCC(C(=O)Nc2ccc([S+](=O)([O-])Nc3nccs3)cc2)CC1 (stereo not given) | inactive
O=C(Nc1cncnc1)c1cccs1 | inactive
Cc1ccc(OCCn2c(CCNC(=O)NC3CCCCC3)nc3ccccc32)cc1 | inactive
O=C(Nc1ccc2sccc2c1)Nc1nnc(-c2cccnc2)s1 | inactive
COc1cc(O)c(C(CC(=O)N2CCC(C)CC2)c2ccc(C)cc2)c(OC)c1 (stereo not given) | inactive
Cc1cncc(NC(=S)N2CCN(c3cccc(C(F)(F)F)c3)CC2)c1 | inactive
COc1ccc(OC)c(C2=Nn3c(nnc3-c3cc(OC)ccc3OC)SC2)c1 | inactive
CC(C)c1ccccc1-c1nc(NCc2ccc(-c3cccnc3)cc2)c2[nH]cnc2n1 | inactive
O=C1CCc2cc(S(=O)(=O)Nc3cccc(Cl)c3)ccc2N1 | inactive

The molecules below were run against Retinaldehyde dehydrogenase 3 (Homo sapiens) (UniProt P47895) (assay: qHTS for Inhibitors of the Aldehyde Dehydrogenase Family (ALDH1A3) Primary screen (AID 2061315)). Details: ALDH inhibition qHTS; series mostly up to 56 µM.

SMILES | Potency
COc1ccc([C@H]2[C@H](c3ccccc3)C(=O)N2Cc2ccccc2)cc1COc1ccc(NC(C)=O)cc1 | inactive
C=C1[C@H]2CC[C@H](C(=O)O)[C@@]23CC[C@H](C3)C1(C)C | inactive
Cc1ccc(OCCn2c(CCNC(=O)c3ccccc3)nc3ccccc32)cc1 | inactive
CC(=O)Nc1ccccc1OC1=N[S+](=O)([O-])c2ccccc21 | inactive
CC(C)(C)c1ccc(-c2ccc(=O)n(CC(=O)NCCc3ccccc3)n2)cc1 | inactive
COc1ccccc1C1=Nn2c(nnc2-c2ccccc2OC)SC1 | inactive
Cc1ccc(-c2ccc(=O)n(CC(=O)N(C3CCCCC3)C3CC3)n2)cc1 | inactive
Cc1cn([C@H]2C[C@H](N[S+](=O)([O-])c3ccc4c(c3)OCCO4)[C@@H](CO)O2)c(=O)[nH]c1=O | inactive
CC(=O)Nc1sc2c(c1-c1cccc3ccccc13)CCNC2 | inactive
COc1cc(OC)cc(-c2nnc3n2N=C(c2c(OC)cccc2OC)CS3)c1 | inactive
O=C1Cc2cc(S(=O)(=O)N3CCN(c4ccc(CO)cc4)CC3)ccc2N1 | inactive
Cc1ccc(NS(=O)(=O)c2ccc(F)cc2)cc1C | inactive
Oc1ccc(CCc2ccccc2F)c2cccnc12 | inactive
Cc1cc2c(s1)c1c(C)nn(Cc3ccccc3F)c(=O)c1n2C | inactive
COC(=O)C1=CO[C@@H](O[C@@H]2O[C@H](CO)[C@@H](O)[C@H](O)[C@H]2O)[C@H]2[C@@H]1CC(OC)O[C@@H]2C (stereo not given in full) | inactive
O=[S+]([O-])(c1c(F)cccc1F)N1CCN([S+](=O)([O-])c2cccc3nonc23)CC1 | inactive
Cc1ccc(-n2c(=O)ccc(=O)n2CC(=O)NCCc2ccccc2)cc1 | inactive
Cc1cc(NC(=O)Nc2cccc(-c3ccncc3)n2)ccc1Br | inactive
COc1cccc(CN(C)c2ccc([S+](=O)([O-])Nc3nccs3)cc2)c1O | inactive
O=C(CCCc1ccccc1)NC(c1ccco1)c1cc(Cl)c2cccnc2c1O (stereo not given) | inactive

SMILES | Potency
NC(=O)c1ccc(O)c2ncccc12 | inactive
O=C1CCc2cc(S(=O)(=O)Nc3ccc(F)c(Cl)c3)ccc2N1 | inactive
O=C(Nc1nc(-c2ccccc2)cs1)c1ccccc1Cl | inactive
COc1ccc(NS(=O)(=O)c2ccc(C)cc2)c(C(=O)Nc2nc(-c3ccccc3)cs2)c1 | inactive
c1nc(OCc2cnc[nH]2)c2cc(-c3ccc4c(c3)OCO4)ccc2n1 | inactive
N#Cc1nc(NCCCO)nc(Nc2ccccc2)n1 | inactive
COc1ccc(C2Nc3ccccc3C(=O)N2Cc2ccc(C(F)(F)F)o2)cc1COc1c(C)cccc1C (stereo not given) | inactive
O=C(Nc1ccccc1)Nc1ccccc1 | inactive
O=C(OCC#CCSc1nnc(-c2cccc3ccccc23)o1)c1cccc2[nH]ccc12 | inactive
N#Cc1nc(Nc2cc(F)cc(Cl)c2)nc(NC2CCCC2)n1 | inactive
COc1ccc(CN(Cc2ccccc2)S(=O)(=O)c2ccccc2)cc1COc1ccc(NC(C)=O)cc1 | inactive
CCOC(=O)C1CCC(C(=O)Nc2ccc([S+](=O)([O-])Nc3nccs3)cc2)CC1 (stereo not given) | inactive
O=C(Nc1cncnc1)c1cccs1 | inactive
Cc1ccc(OCCn2c(CCNC(=O)NC3CCCCC3)nc3ccccc32)cc1 | inactive
O=C(Nc1ccc2sccc2c1)Nc1nnc(-c2cccnc2)s1 | inactive
COc1cc(O)c(C(CC(=O)N2CCC(C)CC2)c2ccc(C)cc2)c(OC)c1 (stereo not given) | inactive
Cc1cncc(NC(=S)N2CCN(c3cccc(C(F)(F)F)c3)CC2)c1 | inactive
COc1ccc(OC)c(C2=Nn3c(nnc3-c3cc(OC)ccc3OC)SC2)c1 | inactive
CC(C)c1ccccc1-c1nc(NCc2ccc(-c3cccnc3)cc2)c2[nH]cnc2n1 | inactive
O=C1CCc2cc(S(=O)(=O)Nc3cccc(Cl)c3)ccc2N1 | inactive

— PubChem BioAssay (NCATS)
